Source: PubChem
MCF10A rerep: DNA re-replication induction in MCF 10a cells; MCF 10A DNA re-replication, Hoechst nuclear intensity, 48 h; Potency, µM (titrated, usually from 46.1 µM), without a hit: top-dose activity, positive = re-replication, actives largely listed as activators; hit rate 2.9% among 350,000; AID 624296; further: potency means the concentration at half of the fitted maximal effect; % of control where 0% means no effect; nearly all actives have a fitted effect of over 50% in size
KB-V1 cytotox: kills drug-selected multidrug resistant KB-V1 cells; Potency, µM (titrated, usually from 46.1 µM), actives largely listed as cytotoxic; KB-V1 MDR cells viability, CellTiter-Glo, 72 h; hit rate 3.4% among 400,000; further: potency means the concentration at half of the fitted maximal effect; on the % scale 0 is the no-effect control and ±100 the full control effect; nearly all actives have a fitted effect of over 60% in size
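Cytotoxicity via CellTiter-Glo luminescence after 72 h compound exposure at 37 degrees C. Cells: drug-selected KB-V1 line, DMEM phenol-red free plus 10% FBS. Compounds tested at multiple concentrations; normalized data fitted to concentration-effect curves.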
IL1B secr inh: inhibitors of inflammasome signaling (IL-1 beta secretion); THP-1 LPS/ATP IL-1B secretion, AlphaLISA, 16 h; active compounds read low; activity change, % at 57.5 µM; hit rate 4.7% among 360,000; AID 743279; in the data active means activity change below about -50%; inconclusive means mostly about -30% to -49%; further: on the % scale 0 is the no-effect control and ±100 the full control effect
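THP-1 cells pretreated 1 hr with compounds (up to 57.5 uM final), then stimulated with LPS (250 ng/mL final) plus ATP (1.25 mM final); secreted IL-1B measured by AlphaLISA after 16 hr, decreased signal indicating inhibition.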
SW480 rereplic: DNA re-replication induction in SW480 cells | SW480 DNA re-replication, Hoechst DNA content imaging, 48 h | Potency, µM (series often up to 46.1 µM), for the others: top-dose re-replication activation, actives largely listed as activators | hit rate 1.8% among 340,000 | AID 624297; further: potency means the concentration at half of the fitted maximal effect; % of control where 0% means no effect; nearly all actives have a fitted effect of over 55% in size
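SW480 cells exposed to compounds for 48 hr at 37 C, 5% CO2, then Hoechst-stained 40 min. Nuclear DNA content imaged by fluorescence scanning (405 nm excitation, 500-530 nm emission); re-replication scored as increased high-intensity nuclei.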
KB-3-1 cytotox: KB-3-1 parental cell cytotoxicity; hit rate 1.4% among 400,000; KB-3-1 viability, CellTiter-Glo ATP luminescence, 72 h; Potency, µM (top dose mostly 46.1 µM), most hits filed as cytotoxic; further: potency means the concentration at half of the fitted maximal effect; on the % scale 0 is the no-effect control and ±100 the full control effect; nearly all actives have a fitted effect of over 60% in size
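72 h, 37 °C compound treatment of KB-3-1 parental cells; CellTiter-Glo added, 10 min, luminescence read. Data corrected against DMSO-only plates and normalized before curve fitting.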
* = called active by the depositor; i = inactive; ? = inconclusive; nt = no result given; ! = not active in a repeat; [ ] = another dose, or the depositor's remark. Rows were chosen to be rich in hits. Some 9.9% of all compounds tested hit in one or more screens of this group. Unless noted, the call rests on the fitted dose curve; in most records, active means well fitted curve in the direction sought with a large enough effect; inconclusive means small, poorly fitted or top-dose-only effect, or another doubt; inactive means no such curve, though single readings can be large; an effect the other way counts as inactive or inconclusive.

SMILES	MCF10A rerep	KB-V1 cytotox	IL1B secr inh	SW480 rereplic	KB-3-1 cytotox
Cc1ccc(S(=O)(=O)Nc2cccc(C(=O)NCCN3CCOCC3)c2)cc1F	4%	?	0	?	i
CN1CCN(Cc2nc3ccccc3c(=O)n2Cc2nc(-c3ccc4ccccc4c3)cs2)CC1	?	21µM*!	-95*	12µM*	?
Cc1ccccc1N(CC(=O)N/N=C/c1ccc(N(C)C)cc1)C(=O)c1ccccc1	18%	i	-16	23%	i
O=C1CN(S(=O)(=O)c2cccc(Br)c2)CCN1	0%	i	-1	0%	i
CCOc1ccc(-c2nc(CSCC(=O)N3CCN(c4ccc(F)cc4)CC3)c(C)o2)cc1	nt	i	nt	nt	i
O=C(Nc1cccc([N+](=O)[O-])c1)c1ccc2c(c1)OCCO2	7%	21µM*	?	-115%	?
Nc1c(C(=O)NCCN2CCOCC2)c2nc3ccccc3nc2n1-c1ccc2c(c1)OCO2	6%	i	-59*	-2%	i
CCN(CC)CCn1c(=N)n(CC(O)COc2cccc(C)c2)c2ccccc21 (stereo unspecified)	?	i	-67*	?	?
C=CCn1c(SCC(=O)c2ccccc2)nnc1-c1cc2ccccc2o1	16%	?	-6	-4%	i
Cc1ccc(NC(=O)COc2ccccc2CNC(C)(C)CC(C)(C)C)cc1	18%	?	-105*	8%	?
O=C(NCC1CCCO1)c1cc(NS(=O)(=O)c2cccs2)cc(NS(=O)(=O)c2cccs2)c1 (stereo unspecified)	3%	?	1	-13%	i
CCOC(=O)c1c(C)n(-c2ccccc2)c2ccc(OC(=O)c3cccc(OC)c3OC)cc12	nt	i	nt	nt	i
CC1CCC(C(C)C)C2=C1C(C#N)(C#N)C(C#N)(C#N)C(c1ccccc1)N2 (stereo unspecified)	?	i	-86*	11%	i
O=C(NCC(=O)N1CC=C(c2ccccc2)CC1)c1ccccc1Br	8.2µM*	?	i	-26%	?
CCOC(=O)c1cnc(-n2nc(C)cc2C)nc1Nc1ccc(OC)cc1	9%	i	-13	?	i
CCN1CCN(CC(=O)Nc2cc(S(=O)(=O)N(CC)c3ccccc3)ccc2Cl)CC1	21µM*	i	?	?	i
O=C(NCc1ccc(F)cc1)c1ccc2c(c1)nc1n2CCCCC1	nt	i	nt	nt	i
COc1ccc(-c2csc(NC(=O)c3c(C)noc3C)n2)cc1OC	nt	i	?	nt	i
CC(C)(CN1CCNCC1)NS(=O)(=O)c1ccc(Cl)cc1	12µM*	i	0	4%	21µM*
Cc1cccc(OCC(=O)Nc2ccc3c(c2)nc(CN2CCCCC2)n3C)c1	?	i	21	20%	?
Cc1cc(C(=O)COC(=O)c2ccc(O)cc2)c(C)n1Cc1ccco1	1%	i	3	2%	i
O=C(NCC1CCCO1)C(=O)N/N=C/c1ccc(O)c(Cl)c1 (stereo unspecified)	-3%	i	9	3%	i
COc1ccc(NC(=O)/C(Cl)=C(/Cl)S(=O)Cc2ccccc2Cl)cn1 (stereo unspecified)	1µM*	?	-107*	?	18µM*
O=C(N/N=C/c1ccc([N+](=O)[O-])o1)c1ccccc1-n1cccc1	23µM*	?	-66*	2µM*	?
CC1(C(=O)NS(=O)(=O)c2ccc(Br)cc2)CCN1C(=O)CCC1CCCC1 (stereo unspecified)	nt	i	41	nt	i
SMILES	MCF10A rerep	KB-V1 cytotox	IL1B secr inh	SW480 rereplic	KB-3-1 cytotox
COc1ccc2c(-c3ccccc3)cc(N3CCOCC3)nc2c1	21µM*	i	-10	1%	i
CC(O)CNc1nc2ccccc2n1-c1ncnc2sc3c(c12)CCC3 (stereo unspecified)	20%	13µM*	?	0%	?
COc1ccc(OC)c(S(=O)(=O)NC2CC(=O)N(c3ccc(C)c(C)c3)C2)c1 (stereo unspecified)	4%	i	3	-29%	i
Cc1cc(OCC(=O)OCC(=O)NCC2CCCO2)ccc1Cl (stereo unspecified)	0%	i	14	-8%	i
COc1ccc(OC)c(CN2CCN(S(=O)(=O)c3ccccc3)CC2)c1	2%	i	25	0%	i
COc1ccc(Cn2cccc(NC(=O)Nc3cccc(C#N)c3)c2=O)cc1	?	4.1µM*	-13	?	i
CCN(CC)S(=O)(=O)c1ccc(Cl)c(NC(=O)COC(=O)c2cccn2C)c1	2%	15µM*	?	3%	i
COc1ccc(OC)c(-c2nnc3n2N=C(c2ccc(OC)c(OC4CCCC4)c2)CS3)c1	?	4.6µM*	nt	0.73µM*	0.92µM*
CC(=O)Nc1ccc(NC(=O)[C@@H](NC(=O)N2C[C@H]3C[C@@H](C2)c2cccc(=O)n2C3)C(C)C)cc1	-15%	i	7	-13%	i
O=C(N/N=C/c1ccc(-c2ccccc2[N+](=O)[O-])o1)c1cccnc1	-12%	i	15	2%	i
COc1ccc(C2C(=O)N(C3CCCCC3)CC(=O)N2C2CCCCC2)cc1 (stereo unspecified)	20%	i	30	3%	i
COc1ccc(-n2c(SCC(=O)N/N=C(\C)c3cccnc3)nc3ccccc3c2=O)cc1	-3%	i	19	-6%	i
COc1ccc(-c2cc(NC=O)c3ncc(-c4ccc(OC)c(OC)c4)n3c2)c(OC)c1	nt	1.2µM*	15	nt	0.65µM*
COC(=O)c1c(NC(=O)CSc2ccccc2N)sc(C)c1C	22%	i	-62*	1%	i
CCOC(=O)/C(=N/Nc1ccc(C)cc1)S(=O)(=O)c1ccc(Cl)cc1	?	16µM*	?	19%	i
NC(=O)/C=C\c1cn(-c2ccccc2)nc1-c1ccc2c(c1)OCCO2	?	15µM*	-60*	0%	i
CSCCC(NS(=O)(=O)c1ccc(C)c(C(=O)O)c1)C(=O)O (stereo unspecified)	-26%	i	13	12%[1.84 µM]	i
CN(C)CCCNC(=O)c1ccc(Cl)c(S(=O)(=O)N2CCCCCC2)c1	0%	nt	3	-4%	nt
COc1ccccc1Nc1ncnc2c1c(C)c(C)n2CCCN(C)C	?	i	?	21µM*	i
COC(=O)C1=C(C)NC(=O)NC1c1ccc(N2CCC(c3ccccc3)=N2)cc1 (stereo unspecified)	5.2µM*	?	-69*	2.1µM*	i
C#CCOCCOCCOCCNc1nc(N2CCN(C(=O)Cn3cc(CCCCN)nn3)CC2)nc(N2CCN(C(=O)[C@H](Cc3ccc(O)cc3)n3cc(CCO)nn3)CC2)n1	3.7µM*	i	8	5%[9.22 µM]	i
CCOc1ccc(CCN2C(=O)C(=O)N([C@@H](Cc3ccc(O)cc3)CN3CCC[C@H]3CN3C(=O)C(=O)NC[C@@H]3Cc3ccccc3)C[C@@H]2Cc2ccc(O)cc2)cc1	nt	i	-52*	nt	i
